S2 tox: Viability Counterscreen for Primary qHTS for Inhibitors of ATXN expression; S2 cells (HEK-293 line with an ATXN2-luciferase reporter) viability, CellTiter-Fluor protease fluorescence, 24 h; Potency, µM (doses to about 56.7 µM), usual class: cytotoxic; actives 0.49% (n = 400,000); AID 651635, 2014; further: nearly all actives have a fitted effect of over 40% in size
ATXN2 expr inh: Primary qHTS for Inhibitors of ATXN expression. AID 1745845, 2022. HEK-293 ATXN2-luciferase reporter, luminescence, 24 h. actives 0.72% (n = 360,000). Potency, µM (doses to about 57 µM), inactives show at the top dose activity change, negative = inhibition, usual class: inhibitors; further: on the % scale 0 is the no-effect control and ±100 the full control effect; nearly all actives have a fitted effect of over 55% in size
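ATXN2-luciferase reporter cells (luciferase flanked by upstream and downstream ATXN2 gene portions) were treated 24 h at 37 °C with compounds at up to 57 uM. SteadyGlo luminescence gave expression; GF-AFC fluorescence gave viability.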
DT40 TDP1 no CPT: qHTS for Inhibitors of human tyrosyl-DNA phosphodiesterase 1 (TDP1): qHTS in cells in absence of CPT; DT40 Tdp1-/- hTDP1 cells, no CPT, ATP luminescence, 48 h; Potency, µM (highest dose often 46.2 µM), without a hit: at the top dose activity change, negative = growth inhibition, most hits filed as inhibitors; actives 15% (n = 420,000); further: on the % scale 0 is the no-effect control and ±100 the full control effect; nearly all actives have a fitted effect of over 55% in size
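Compound effects on proliferation are scored in DT40 Tdp1-/-;hTDP1 cells in the absence of CPT. ATP levels (CellTiter-Glo luminescence) are recorded after a ≥48 hr, 37 °C incubation.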
HepG2 tox: qHTS for Inhibitors of TGF-b: Cytotox Counterscreen. HepG2 CAGA-GFP viability, ATP luminescence, 18 h. Potency, µM (top dose mostly 46.1 µM), for inactives: at the top dose activity change, negative = cytotoxicity, most hits filed as cytotoxic. actives 0.76% (n = 410,000). AID 588856, 2011
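CellTiter-Glo luminescence gave cytotoxicity after 18 hours at 37 degrees C. The cells were HepG2 CAGA-GFP in 1% FBS DMEM, stimulated with 500 pg/mL TGF-beta after compound addition. %Activity was normalised to no-cell wells (complete cell-killing) and DMSO (no toxicity), and curves were fitted and classified.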
TDP1 cell CPT: qHTS for Inhibitors of human tyrosyl-DNA phosphodiesterase 1 (TDP1): qHTS in cells in presence of CPT; chicken DT40 Tdp1-/-;hTDP1 cells + 20 nM CPT, ATP luminescence, 48 h; Potency, µM (doses to about 46.2 µM), for the others: top-dose activity change, negative = growth inhibition, usual class: inhibitors; actives 12% (n = 420,000); AID 686979, 2013; further: on the % scale 0 is the no-effect control and ±100 the full control effect; nearly all actives have a fitted effect of over 55% in size
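Chicken DT40 Tdp1-/- cells stably complemented with human TDP1 were seeded at 400 cells/well in medium containing 20 nM camptothecin, exposed to pin-transferred compounds, and grown at 37 °C for at least 48 hr. Viability was read as ATP luminescence.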
TGFb SMAD3 inh: qHTS for Inhibitors of TGF-b; HepG2 CAGA-GFP TGF-b/SMAD3 reporter, GFP fluorescence, 18 h; TGF-beta stimulated, 500 pg/mL final; Potency, µM (highest dose often 46.1 µM), inactives show at the top dose activity, negative = inhibition, most hits filed as inhibitors; actives 1.2% (n = 410,000); further: on the % scale 0 is the no-effect control and ±100 the full control effect; nearly all actives have a fitted effect of over 65% in size
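GFP signal (ex488/em500-530) from TGF-beta-stimulated HEPG2 CAGA-GFP cells, 500 pg/mL final, 18 h at 37 degrees C in DMEM plus 1% FBS, normalized to unstimulated and DMSO-stimulated controls.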
* hit, by the source's call; [ ] = remark or other dose. An excerpt weighted towards active compounds, which were near 17% of everything screened. The call rests on the fitted dose curve; in most records, active means well fitted curve in the direction sought with a large enough effect; inconclusive means small, poorly fitted or top-dose-only effect, or another doubt; inactive means no such curve, though single readings can be large; an effect the other way counts as inactive or inconclusive. Potency means the concentration at half of the fitted maximal effect.

For CN(Cc1ccc(F)cc1)C(=O)CN1CCN(S(=O)(=O)c2ccc3c(c2)OCCCO3)CC1 the results were S2 tox inactive, DT40 TDP1 no CPT inconclusive, HepG2 tox -21%, TDP1 cell CPT -26% and TGFb SMAD3 inh -5%.
Screening Cc1cccc(N2CCN(C(=O)C(Cc3ccccc3)n3cccc3)CC2)c1C (stereo unspecified) returned S2 tox inactive, ATXN2 expr inh -23%, DT40 TDP1 no CPT 16µM*, HepG2 tox -27%, TDP1 cell CPT 18µM* and TGFb SMAD3 inh inconclusive.
For CCc1cccc(NC(=O)CSc2ncc3c(n2)-c2cc(Cl)ccc2N(C)S3(=O)=O)c1 the results were S2 tox inactive, ATXN2 expr inh -8%, DT40 TDP1 no CPT inconclusive, HepG2 tox -30%, TDP1 cell CPT inconclusive and TGFb SMAD3 inh 10%.
Screening CCN(CC)C(=S)Sc1c(-c2ccccc2)c2cc(Cl)ccc2[nH]c1=O returned S2 tox inactive, ATXN2 expr inh -16%, DT40 TDP1 no CPT inconclusive, HepG2 tox -3%, TDP1 cell CPT 2.3µM* and TGFb SMAD3 inh inconclusive.
O=C(NCCc1ccccc1)c1coc(=O)c(Br)c1 was read as S2 tox inconclusive, ATXN2 expr inh 9%, DT40 TDP1 no CPT 0.58µM*, HepG2 tox -19%, TDP1 cell CPT 0.82µM* and TGFb SMAD3 inh inconclusive.
`COC(=O)c1ccc(Oc2nc(Nc3ccc(C)c(C)c3)nc(N(C)C)n2)cc1` gave S2 tox inactive, ATXN2 expr inh -29%, DT40 TDP1 no CPT 18µM*, HepG2 tox -13%, TDP1 cell CPT 11µM* and TGFb SMAD3 inh inconclusive.
Screening COc1ccc(OC)c(CNn2c(-c3ccccc3F)nc3ccccc3c2=O)c1 returned S2 tox inactive, ATXN2 expr inh -25%, DT40 TDP1 no CPT 18µM*, HepG2 tox -39%, TDP1 cell CPT inconclusive and TGFb SMAD3 inh 6%.
COCCCNC(=O)c1cc(-c2cccnc2)nc2ccccc12 was read as S2 tox inactive, ATXN2 expr inh -3%, DT40 TDP1 no CPT -7%, HepG2 tox 9%, TDP1 cell CPT -8% and TGFb SMAD3 inh inconclusive.
Screening CCN(C(=O)CCN1C(=O)S/C(=C\c2ccccc2)C1=O)C1CCS(=O)(=O)C1 (stereo unspecified) returned S2 tox inactive, ATXN2 expr inh 3%, DT40 TDP1 no CPT inconclusive, HepG2 tox -7%, TDP1 cell CPT 16µM* and TGFb SMAD3 inh 7%.
COc1cc(OC)c(C(=O)COc2ncnc3ccccc23)c(OC)c1 was read as S2 tox inactive, ATXN2 expr inh -2%, DT40 TDP1 no CPT inconclusive, HepG2 tox 5%, TDP1 cell CPT inconclusive and TGFb SMAD3 inh -1%.
O=S(=O)(c1cccs1)N1CN(Cc2cccs2)c2nc3ccccc3nc21 was read as S2 tox inconclusive, ATXN2 expr inh 1%, DT40 TDP1 no CPT 16µM*, HepG2 tox -10%, TDP1 cell CPT inconclusive and TGFb SMAD3 inh 7%.
For CN(CCc1ccccn1)C(=O)CCC1CCCN(C(=O)CCOc2ccccc2)C1 (stereo unspecified) the results were S2 tox inactive, DT40 TDP1 no CPT inconclusive, HepG2 tox -9%, TDP1 cell CPT -12% and TGFb SMAD3 inh -4%.
Screening COc1ccc(C(=O)Nc2cc3c(cc2N2CCCCC2)n(C)c(=O)n3C)cc1OC returned S2 tox inactive, ATXN2 expr inh 32%, DT40 TDP1 no CPT 21µM*, HepG2 tox 5%, TDP1 cell CPT inconclusive and TGFb SMAD3 inh 11%.
